Bioassay records from PubChem.
LmPK inhibitor – blocks Leishmania mexicana pyruvate kinase activity | Potency, µM (doses to about 57.5 µM), without a hit: top-dose activity change, negative = inhibition, most hits filed as inhibitors | purified LmPK, Kinase-Glo ATP luminescence, 1 h | 290,000 compounds, 0.37% hits | Q27686; note: potency is the fitted concentration of half-maximal effect; % is set by controls: 0 for no effect and ±100 for the full control effect
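Pyruvate kinase activity monitored as ATP production (luciferase luminescence). Conditions: 0.1 nM enzyme, 0.5 mM PEP, 0.1 mM ADP, 1 h, RT; normalized against uninhibited and no-enzyme wells.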
AmpC inh no detg – blocks E. coli AmpC beta-lactamase in detergent-free assay | P00811 | AmpC nitrocefin hydrolysis, absorbance 480 nm, 0.0001% Triton | Potency, µM (highest dose often 57.1 µM), for the others: at the top dose activity change, negative = inhibition, hits mostly inhibitors | 330,000 compounds, 0.52% hits;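 note: potency is the fitted concentration of half-maximal effect; plate controls were no compound for no effect and no enzyme for full effect; nearly all actives have a fitted effect of over 20% in size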
Target sequence (P00811 whole entry, looked up): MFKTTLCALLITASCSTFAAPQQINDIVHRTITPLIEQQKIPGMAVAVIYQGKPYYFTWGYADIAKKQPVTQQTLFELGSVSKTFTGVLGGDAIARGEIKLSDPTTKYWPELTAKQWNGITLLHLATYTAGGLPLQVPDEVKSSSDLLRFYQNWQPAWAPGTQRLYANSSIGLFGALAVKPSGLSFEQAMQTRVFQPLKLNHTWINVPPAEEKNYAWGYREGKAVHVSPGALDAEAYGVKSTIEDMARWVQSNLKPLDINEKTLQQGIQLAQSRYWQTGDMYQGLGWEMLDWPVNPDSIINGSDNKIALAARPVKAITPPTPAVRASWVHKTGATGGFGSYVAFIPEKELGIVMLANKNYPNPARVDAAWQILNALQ
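AmpC (5.3 nM in the dispensed reagent) in 20 mM phosphate pH 7.0 with 0.01% (detergent screen) or 0.0001% Triton X-100 was preincubated with compounds for 15 min at room temperature. Nitrocefin was then added from an 800 uM solution, and hydrolysis was followed at 480 nm.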
AmpC detergent – inhibitors of E. coli AmpC beta-lactamase with detergent. P00811. AmpC hydrolysis of nitrocefin, absorbance 480 nm, 0.01% Triton. Potency, µM (top dose mostly 114 µM), for inactives: top-dose activity change, negative = inhibition, hits mostly inhibitors. 370,000 compounds, 0.041% hits. AID 485294;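 note: potency is the fitted concentration of half-maximal effect; 0% = no-compound wells and -100% = no-enzyme wells; nearly all actives have a fitted effect of over 25% in size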
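AmpC (5.3 nM in the dispensed reagent) in 20 mM phosphate pH 7.0 with 0.01% (detergent screen) or 0.0001% Triton X-100 was preincubated with compounds for 15 min at room temperature. Nitrocefin was then added from an 800 uM solution, and hydrolysis was followed at 480 nm.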
AMA1 RON2 block – inhibitors of Plasmodium falciparum AMA1-RON2 interaction | AlphaScreen AMA1-biotinylated RON2 peptide binding | Potency, µM (highest dose often 58.2 µM), for the others: at the highest dose activity change, negative = inhibition, most hits filed as inhibitors | 360,000 compounds, 0.2% hits;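 note: potency is the fitted concentration of half-maximal effect; 0% = vehicle wells and -100% = peptide control; nearly all actives have a fitted effect of over 45% in size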
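AMA1 (3D7) with his tag at 25 nM final met compounds first, then biotinylated RON2 peptide at 25 nM; detection used donor plus acceptor beads, 10 µg/mL apiece, read by AlphaScreen after 30 min at room temperature.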
FBPA Giardia inh – inhibitors of Giardia lamblia fructose-1,6-bisphosphate aldolase; A8B2U2; purified Giardia FBPA; Potency, µM (titrated, usually from 59.6 µM), inactives show at the top dose activity, negative = inhibition, most hits filed as inhibitors; 290,000 compounds, 0.71% hits; AID 2451; note: potency is the fitted concentration of half-maximal effect; % is set by controls: 0 for no effect and ±100 for the full control effect; nearly all actives have a fitted effect of over 55% in size
Target sequence (A8B2U2 whole entry, looked up): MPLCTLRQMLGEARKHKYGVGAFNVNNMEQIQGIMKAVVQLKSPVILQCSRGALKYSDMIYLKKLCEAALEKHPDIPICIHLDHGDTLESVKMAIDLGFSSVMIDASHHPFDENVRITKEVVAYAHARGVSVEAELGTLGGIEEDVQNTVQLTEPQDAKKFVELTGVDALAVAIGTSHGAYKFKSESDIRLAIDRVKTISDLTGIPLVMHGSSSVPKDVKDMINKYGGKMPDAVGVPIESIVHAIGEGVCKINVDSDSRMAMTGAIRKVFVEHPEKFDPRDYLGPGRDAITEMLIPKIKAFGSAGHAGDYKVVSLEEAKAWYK
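Giardia FBPA (40 nM reagent) was preincubated 10 min at RT with compound (up to 57.5 uM final), then substrate plus GAPDH/TPI/NAD/arsenate coupling system with diaphorase/resazurin was added; resorufin fluorescence (525/598 nm) was read after 20 min.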
LmPK inh confirm – Inhibits Leishmania mexicana pyruvate kinase, confirmation; Potency, µM (series often up to 57.5 µM), for the others: at the highest dose activity change, negative = inhibition, usual class: inhibitors; AID 2559; 150 compounds, 40% hits; purified LmPK, Kinase-Glo ATP luminescence, 1 h; shares compounds with LmPK inhibitor;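 active = compounds giving a full or partial concentration-response curve, as inhibitors or activators; inconclusive = weak, top-dose-only or unclear curve responses; inactive = no response at any tested dose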
An asterisk follows results filed as active; ? = inconclusive; . = not tested or not shown; [ ] = another dose, or the depositor's remark. The list is not random: actives were taken first. Their share in the collection is about 1.3%. Unless noted, calls come from the whole dose curve; as a rule, active = well fitted curve in the direction sought with a large enough effect; inconclusive = small, poorly fitted or top-dose-only effect, or another doubt; inactive = no such curve, though single readings can be large; an effect the other way counts as inactive or inconclusive.

SMILES | LmPK inhibitor | AmpC inh no detg | AmpC detergent | AMA1 RON2 block | FBPA Giardia inh | LmPK inh confirm
COc1cc(F)ccc1-c1csc(C(NC(C)=O)c2ccc(F)c(F)c2)n1 (configuration not stated) | . | . | . | 0% | . | .
COc1ccc(N=Nc2cnc(C)nc2-c2ccccc2)cc1 | 0% | ? | 1% | ? | -4% | .
CC(C)(C)OC(=O)NCCc1onc(-c2ccccc2F)c1C(=O)O | . | . | . | 8% | . | .
CC[C@H](NC(C)C)[C@H](O)c1ccc(O)c(O)c1 | . | . | . | . | 3.5µM* | .
Cc1ccc(S(=O)(=O)/N=C2/C=C(Sc3ncn[nH]3)C(=O)c3ccccc32)c(C)c1 | 7.9µM* | 25µM* | -18% | . | 1.6µM* | ?
CC1CC=CC2C1C(=O)N(Cc1ccccc1)C2c1ccc(/C=C/c2ccccc2)cc1F (configuration not stated) | . | . | . | . | -2% | .
CC(=O)c1ccc(N2C(=O)N(Cc3ccc(F)cc3)c3ccccc3S2(=O)=O)cc1 | . | . | 0% | . | . | .
CCCCCCCCSC1=CC(=O)C(OC)=C(OC)C1=O | . | . | . | 7.9µM* | . | .
CC(C)NC(=O)C1(C)CCN1C(=O)c1ccccc1Oc1ccccc1 (configuration not stated) | . | . | . | 7% | . | .
Cc1cccc2sc(NNC(=O)c3ccc(S(=O)(=O)N4CCCC(C)C4)cc3)nc12 (configuration not stated) | -3% | -27% | ? | 52% | -26% | .
CCOc1cc(N2CCOCC2)c(OCC)cc1NC(=O)C(C)C | -2% | 16% | -6% | 0% | ? | .
O=C(/C=C/c1ccc2c(c1)OCO2)c1ccccn1 | 5µM* | -31% | -7% | 0% | ? | 21µM*
COc1ccc(C(=O)Nc2scc(-c3ccc(Cl)cc3Cl)c2C(N)=O)cc1 | 5% | -39% | 2% | 0% | -7% | 0%
COc1ccc(/C=C(\C#N)C(=O)Nc2cc(S(=O)(=O)N3CCOCC3)ccc2N2CCCC2)cc1 | 2% | 60% | -11% | -23% | 1% | .
Nc1ccc2nc(-c3ccccc3)sc2c1 | 8.9µM* | . | -1% | 13% | -11% | 16µM*
CN(Cc1cccc(-n2cccn2)c1)Cc1cn(C)nc1-c1ccccc1F | -5% | 39% | 5% | 6% | 0% | -7%
CCC(C)N1CC23C=CC(O2)C(C(=O)OC)C3C1=O (configuration not stated) | 7% | 22µM* | 2% | -2% | 2% | .
CC(C)(C)c1ccc(CN(Cc2ccco2)Cc2nnnn2C2CCCC2)cc1 | -5% | 22% | 0% | 4% | -6% | -3%
Cc1cnccc1CN(C)Cc1cn(C)nc1-c1cccc(Cl)c1 | 8% | 76% | 6% | 32% | 0% | 0%
CCOc1cc(C(=O)NCCCNC(=O)c2cc(OCC)c(OCC)c(OCC)c2)cc(OCC)c1OCC | . | . | . | -3% | . | .
CN(C)c1ccc(C(CNC(=O)c2ccccc2F)c2c[nH]c3ccccc23)cc1 (configuration not stated) | -6% | -18% | -14% | -11% | 8% | .
Nc1nc(=S)c2ncn(C3OC(CO)CC3O)c2[nH]1 (configuration not stated) | . | . | . | 28% | . | .
Cc1ccnc(NC(=O)c2cc3ccccc3oc2=O)c1 | 7.9µM* | -29% | -7% | 1% | 2% | ?
CCOC(=O)c1ccc(NC(=O)Nc2ccc3c4c(cccc24)C(=O)N3CC)cc1 | 2% | -9% | 2% | 2% | -15% | 2%
CC(C)[C@H](N)c1nnc(SCc2ccc(Cl)cc2)o1 | -1% | 12% | ? | 2% | -4% | -2%
SMILES | LmPK inhibitor | AmpC inh no detg | AmpC detergent | AMA1 RON2 block | FBPA Giardia inh | LmPK inh confirm
Cc1ccsc1C(=O)Nc1nc2ccccc2[nH]1 | 2.8µM* | -25% | 0% | 72% | -9% | 21µM*
O=C(O)c1cc(O)ccc1O | . | . | . | 0% | . | .
CCOc1ccc(NC(=O)/C=C/c2ccccc2)c([N+](=O)[O-])c1 | -1% | -17% | 0% | -11%[2.32 µM] | 1% | .
O=C(Nc1ccc(OCc2ccccc2)cc1)c1ccccc1 | -16% | 4% | -17% | -5% | 1% | .
c1ccc(-c2nc(-c3ccccn3)no2)cc1 | 3.5µM* | -9% | -6% | 8% | -2% | 15µM*
CCCSCCCNC(=O)CC1Oc2ccccc2NC1=O (configuration not stated) | 0% | -14% | ? | -6% | 3% | .
COC/C=C/C1=CC2=CC(=O)C(C)(OC(=O)c3cnc4ccccc4n3)C(=O)C2=CN1Cc1ccc(OC)cc1 (configuration not stated) | -5%[11.5 µM] | 89% | 0% | -17% | ? | .
Cc1ccc(S(=O)(=O)NC(=S)c2ccccc2)cc1 | . | . | . | 12% | . | .
CCOC(=O)c1cc2nc(-c3ccco3)cc(C(F)(F)F)n2n1 | 2% | -7% | -9% | 12% | 7% | .
O=C(NC(=O)c1ccccc1)Nc1ccccn1 | 4.5µM* | -10% | -1% | . | . | 13µM*
CCCCN1CCC(=O)C(C(=O)OCC)=C1C(=O)OCC | . | . | . | -2% | . | .
Cc1ccnc(NC(=O)c2ccc3c(c2)OCO3)c1 | 14µM* | -8% | 9% | -18% | -10% | 16µM*
COc1cc(OC)cc(C(=O)Nc2cc3c(cc2N2CCOCC2)n(C)c(=O)n3C)c1 | . | . | 11% | . | . | .
COc1ccc(C(CNC(=O)c2ccc3c(c2)OCCO3)N(C)C)cc1 (configuration not stated) | 2% | -12% | 6% | 2% | -8% | .
O=C1c2ccccc2-c2nnc(-c3ccccc3)cc21 | 2.8µM* | -30% | -2% | -7% | -10% | 7.3µM*
CCOC(=O)Cc1csc(NC(=S)NC(=O)c2ccc(Cl)cc2)n1 | -14% | -35% | -3% | 18% | ? | .
Cc1occc1C(=O)N/N=C/c1ccc2c(c1)OCO2 | 4.5µM* | -18% | -7% | 38% | -7% | 16µM*
N/C(=N\OC(=O)c1cc([N+](=O)[O-])ccc1Cl)c1ccccn1 | -4% | -9% | 1% | 18% | -2% | .
NS(=O)(=O)c1ccc(N=Nc2c(O)[nH]c(=S)[nH]c2=O)cc1 | -22% | 3% | -9% | -2% | 19% | .
CCCCc1nc(Cl)c(CO)n1Cc1ccc(-c2ccccc2-c2nnn[nH]2)cc1 | . | . | . | -5% | . | .
COc1ccc2nc(NC(=S)NC(=O)c3ccco3)sc2c1 | -3% | -32% | -7% | 53% | ? | .
Oc1ccc(C23CC4CC(CC(C4)C2)C3)cc1O | 0.28µM* | -29% | 4% | -22% | -6% | -13%
COC(=O)c1sc(NC(=O)c2ccoc2C)nc1C | 7.1µM* | -34% | -7% | -9% | -1% | 16µM*
CCN1CCN(Cc2ccc(C)cc2)CC1 | 3% | -17% | -24% | -5% | -2% | .
N/C(=N\OC(=O)c1cccs1)c1cccc(Br)c1 | 16µM* | -18% | 1% | 0% | -12% | .
